The panel holds about 83,000 compounds, 20% with a hit somewhere; the sample as a whole holds those more often.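 Step 1: grow cells in 96-well plates. Step 2: add test compound at a single concentration. Step 3: incubate 48 h. Step 4: record percent growth.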 Values without a mark were called inactive. Active and inactive are the calls of the source. The calls were made as follows: active = growth percent below 10; inactive = the rest.
Columns and labels:
Assay in all cases: NCI-60 one-dose screen, 48 h (100 = growth as untreated, 0 = no growth, -100 = all killed)
Conditions in all cases: 10 µM unless noted
DU-145 prostate = tested on: DU-145 prostate
K-562 leukemia = tested on: K-562 leukemia
MALME-3M melanoma = tested on: MALME-3M melanoma
MDA-MB-231 breast = tested on: MDA-MB-231 breast
RXF 393 renal = tested on: RXF 393 renal
SF-268 CNS = tested on: SF-268 CNS
SF-295 CNS = tested on: SF-295 CNS
SF-539 CNS = tested on: SF-539 CNS
UACC-257 melanoma = tested on: UACC-257 melanoma
M14 melanoma = tested on: M14 melanoma
HCT-15 colon = tested on: HCT-15 colon
HT29 colon = tested on: HT29 colon
SNB-75 CNS = tested on: SNB-75 CNS
SNB-19 CNS = tested on: SNB-19 CNS
U251 CNS = tested on: U251 CNS
PC-3 prostate = tested on: PC-3 prostate
SK-MEL-5 melanoma = tested on: SK-MEL-5 melanoma
UACC-62 melanoma = tested on: UACC-62 melanoma
LOX IMVI melanoma = tested on: LOX IMVI melanoma
SK-MEL-28 melanoma = tested on: SK-MEL-28 melanoma

Q: How did the growth (DU-145 prostate) turn out when `O=C(CN1N=C(c2ccc(F)cc2)CCC1=O)Nc1nccs1` was run?
A: 118%

Q: What about the growth (K-562 leukemia) of the same compound?
A: 92.6%

Q: What about the growth (MALME-3M melanoma) of the same compound?
A: 105%

Q: What about the growth (MDA-MB-231 breast) of the same compound?
A: 109%

Q: What about the growth (RXF 393 renal) of the same compound?
A: 110%

Q: And the growth (SF-268 CNS)?
A: 99.9%

Q: And the growth (SF-295 CNS)?
A: 97.3%

Q: And the growth (SF-539 CNS)?
A: 98.1%

Q: What about the growth (UACC-257 melanoma) of the same compound?
A: 92.8%

Q: And the growth (M14 melanoma)?
A: 102%

Q: And the growth (HCT-15 colon)?
A: 99.3%

Q: What about the growth (HT29 colon) of the same compound?
A: 87%

Q: And the growth (SNB-75 CNS)?
A: 92.2%

Q: And the growth (SNB-19 CNS)?
A: 91.4%

Q: What about the growth (U251 CNS) of the same compound?
A: 101%

Q: And the growth (PC-3 prostate)?
A: 88.3%

Q: What about the growth (SK-MEL-5 melanoma) of the same compound?
A: 98.4%

Q: What about the growth (UACC-62 melanoma) of the same compound?
A: 92.5%

Q: What about the growth (LOX IMVI melanoma) of the same compound?
A: 98.9%

Q: And the growth (SK-MEL-28 melanoma)?
A: 109%

Q: Which results are given for `C#Cc1cccc(Nc2ncnc3ccc(NC(=O)c4ccccc4)cc23)c1`?
A: growth (DU-145 prostate): 50.9%; growth (K-562 leukemia): 63.6%; growth (MALME-3M melanoma): 104%; growth (MDA-MB-231 breast): 95.6%; growth (RXF 393 renal): 58.5%; growth (SF-268 CNS): 74.7%; growth (SF-295 CNS): 89.7%; growth (SF-539 CNS): 90.5%; growth (UACC-257 melanoma): 99.6%; growth (M14 melanoma): 90.6%; growth (HCT-15 colon): 65.3%; growth (HT29 colon): 82.4%; growth (SNB-75 CNS): 67.2%; growth (SNB-19 CNS): 89.5%; growth (U251 CNS): 85.4%; growth (PC-3 prostate): 75.8%; growth (SK-MEL-5 melanoma): 95.5%; growth (UACC-62 melanoma): 95.2%; growth (LOX IMVI melanoma): 81.7%; growth (SK-MEL-28 melanoma): 93.9%

Q: Which results are given for `CCCCCCCc1n(Cc2ccc3ccccc3c2)c2ccccc2[n+]1Cc1ccc2ccccc2c1`?
A: growth (DU-145 prostate): -94.7% (active); growth (K-562 leukemia): -67.3% (active); growth (MALME-3M melanoma): -67.2% (active); growth (MDA-MB-231 breast): -81.2% (active); growth (RXF 393 renal): -72.1% (active); growth (SF-268 CNS): -74.9% (active); growth (SF-295 CNS): -92% (active); growth (SF-539 CNS): -88.9% (active); growth (UACC-257 melanoma): -76.5% (active); growth (M14 melanoma): -72% (active); growth (HCT-15 colon): -80% (active); growth (HT29 colon): -84.3% (active); growth (SNB-75 CNS): -86.8% (active); growth (SNB-19 CNS): -77.9% (active); growth (U251 CNS): -79.8% (active); growth (PC-3 prostate): -88.7% (active); growth (SK-MEL-5 melanoma): -92.8% (active); growth (UACC-62 melanoma): -89.6% (active); growth (LOX IMVI melanoma): -75.1% (active); growth (SK-MEL-28 melanoma): -85.4% (active)

Q: With `O=C1Nc2ccc(Br)cc2/C1=N\N=C/c1cn(Cc2ccccc2)c2ccccc12` as the compound, how does the growth (DU-145 prostate) read?
A: 95.7%

Q: And the growth (K-562 leukemia)?
A: 67.4%

Q: What about the growth (MALME-3M melanoma) of the same compound?
A: 115%

Q: And the growth (MDA-MB-231 breast)?
A: 93.3%

Q: And the growth (RXF 393 renal)?
A: 58.4%

Q: And the growth (SF-268 CNS)?
A: 95%

Q: And the growth (SF-295 CNS)?
A: 95.9%

Q: What about the growth (SF-539 CNS) of the same compound?
A: 99.4%

Q: What about the growth (UACC-257 melanoma) of the same compound?
A: 109%

Q: And the growth (M14 melanoma)?
A: 106%

Q: What about the growth (HCT-15 colon) of the same compound?
A: 103%

Q: What about the growth (HT29 colon) of the same compound?
A: 91%

Q: And the growth (SNB-75 CNS)?
A: 84.7%

Q: And the growth (SNB-19 CNS)?
A: 98%

Q: What about the growth (U251 CNS) of the same compound?
A: 94.6%

Q: What about the growth (PC-3 prostate) of the same compound?
A: 75.1%

Q: And the growth (SK-MEL-5 melanoma)?
A: 97.2%

Q: What about the growth (UACC-62 melanoma) of the same compound?
A: 79.4%

Q: What about the growth (LOX IMVI melanoma) of the same compound?
A: 98.1%

Q: What about the growth (SK-MEL-28 melanoma) of the same compound?
A: 105%

Q: How did the growth (DU-145 prostate) turn out when `C#CCOC(=O)[C@]1(C)CCC[C@]2(C)[C@H]3C[C@H]4C(C(C)C)=C[C@]3(CC[C@H]21)[C@@H]1C(=O)CCC(=O)[C@@H]14` was run?
A: 102%

Q: What about the growth (K-562 leukemia) of the same compound?
A: 77.2%

Q: And the growth (MALME-3M melanoma)?
A: 110%

Q: What about the growth (MDA-MB-231 breast) of the same compound?
A: 74.6%

Q: What about the growth (RXF 393 renal) of the same compound?
A: 86%

Q: And the growth (SF-268 CNS)?
A: 99.2%

Q: What about the growth (SF-295 CNS) of the same compound?
A: 83.7%

Q: What about the growth (SF-539 CNS) of the same compound?
A: 84%

Q: What about the growth (UACC-257 melanoma) of the same compound?
A: 92.3%

Q: And the growth (M14 melanoma)?
A: 91.9%

Q: And the growth (HCT-15 colon)?
A: 92.6%

Q: What about the growth (HT29 colon) of the same compound?
A: 71.1%

Q: What about the growth (SNB-75 CNS) of the same compound?
A: 90.3%

Q: And the growth (SNB-19 CNS)?
A: 86%

Q: And the growth (U251 CNS)?
A: 87.6%

Q: What about the growth (PC-3 prostate) of the same compound?
A: 49.7%

Q: And the growth (SK-MEL-5 melanoma)?
A: 85.5%

Q: And the growth (UACC-62 melanoma)?
A: 63.1%

Q: And the growth (LOX IMVI melanoma)?
A: 78.8%

Q: What about the growth (SK-MEL-28 melanoma) of the same compound?
A: 95.3%

Q: Which growth (DU-145 prostate) does the source give for `Cc1c(Br)cccc1NC(=O)c1sc2nc3c(cc2c1N)CN(Cc1ccccc1)CC3` here?
A: 17.8%

Q: What about the growth (K-562 leukemia) of the same compound?
A: 7.49% (active)

Q: And the growth (MALME-3M melanoma)?
A: 32.8%

Q: What about the growth (MDA-MB-231 breast) of the same compound?
A: 22.7%

Q: And the growth (RXF 393 renal)?
A: 6.25% (active)

Q: And the growth (SF-268 CNS)?
A: 31.7%

Q: And the growth (SF-295 CNS)?
A: 18.8%

Q: And the growth (SF-539 CNS)?
A: -4.32% (active)

Q: And the growth (UACC-257 melanoma)?
A: 67.7%

Q: And the growth (M14 melanoma)?
A: 0.627% (active)

Q: What about the growth (HCT-15 colon) of the same compound?
A: 18.2%

Q: What about the growth (HT29 colon) of the same compound?
A: 0.812% (active)

Q: What about the growth (SNB-75 CNS) of the same compound?
A: -9.13% (active)

Q: And the growth (SNB-19 CNS)?
A: 23%

Q: What about the growth (U251 CNS) of the same compound?
A: 9.19% (active)

Q: What about the growth (PC-3 prostate) of the same compound?
A: 31.8%

Q: What about the growth (SK-MEL-5 melanoma) of the same compound?
A: 19.4%

Q: And the growth (UACC-62 melanoma)?
A: 28.1%

Q: And the growth (LOX IMVI melanoma)?
A: 30.9%

Q: And the growth (SK-MEL-28 melanoma)?
A: 53.8%

Q: `Cn1cc(-c2ccc3c(c2)ncn3-c2ccc(CC(=O)Nc3cc(C(C)(C)C)on3)cc2)cn1` was tested. Which growth (DU-145 prostate) did it give?
A: 19.3%

Q: And the growth (K-562 leukemia)?
A: 9.77% (active)

Q: And the growth (MALME-3M melanoma)?
A: 25.5%

Q: What about the growth (MDA-MB-231 breast) of the same compound?
A: 11%

Q: And the growth (RXF 393 renal)?
A: -25% (active)

Q: What about the growth (SF-268 CNS) of the same compound?
A: 25.6%

Q: And the growth (SF-295 CNS)?
A: 37.2%

Q: And the growth (SF-539 CNS)?
A: -15.8% (active)

Q: What about the growth (UACC-257 melanoma) of the same compound?
A: 67.1%

Q: What about the growth (M14 melanoma) of the same compound?
A: 19.5%

Q: And the growth (HCT-15 colon)?
A: 16.1%

Q: What about the growth (HT29 colon) of the same compound?
A: 27.1%

Q: And the growth (SNB-75 CNS)?
A: -20.6% (active)

Q: What about the growth (SNB-19 CNS) of the same compound?
A: 58.5%

Q: What about the growth (U251 CNS) of the same compound?
A: 31.3%

Q: What about the growth (PC-3 prostate) of the same compound?
A: 43.5%

Q: What about the growth (SK-MEL-5 melanoma) of the same compound?
A: 48.2%

Q: And the growth (UACC-62 melanoma)?
A: 35.4%

Q: What about the growth (LOX IMVI melanoma) of the same compound?
A: 12.6%

Q: What about the growth (SK-MEL-28 melanoma) of the same compound?
A: 48.5%

Q: Which growth (DU-145 prostate) does the source give for `Cn1c2c(c3ccc(-c4ccn[nH]4)cc3c1=O)C(=O)c1ccccc1-2` here?
A: 15.9%

Q: What about the growth (K-562 leukemia) of the same compound?
A: 17.7%

Q: And the growth (MALME-3M melanoma)?
A: 55.8%

Q: And the growth (MDA-MB-231 breast)?
A: 86.9%

Q: And the growth (RXF 393 renal)?
A: 91.5%

Q: And the growth (SF-268 CNS)?
A: 40.8%

Q: And the growth (SF-295 CNS)?
A: 20.5%

Q: And the growth (SF-539 CNS)?
A: 37.3%

Q: What about the growth (UACC-257 melanoma) of the same compound?
A: 103%

Q: What about the growth (M14 melanoma) of the same compound?
A: 48.6%

Q: What about the growth (HCT-15 colon) of the same compound?
A: 15.7%

Q: What about the growth (HT29 colon) of the same compound?
A: 18.9%

Q: What about the growth (SNB-75 CNS) of the same compound?
A: 71%

Q: And the growth (SNB-19 CNS)?
A: 27.4%

Q: What about the growth (U251 CNS) of the same compound?
A: 13.5%

Q: What about the growth (PC-3 prostate) of the same compound?
A: 63.2%

Q: And the growth (SK-MEL-5 melanoma)?
A: 21.1%

Q: What about the growth (UACC-62 melanoma) of the same compound?
A: 47.9%

Q: What about the growth (LOX IMVI melanoma) of the same compound?
A: 0.163% (active)

Q: And the growth (SK-MEL-28 melanoma)?
A: 88.6%

Source: PubChem BioAssay (NCI)
